TDP1 block = TDP1 (human) enzyme inhibition; recombinant TDP1, AlphaScreen DNA substrate cleavage; AID 485290; Potency, µM (highest dose often 130 µM), actives largely listed as inhibitors; 0.28% of 350,000 active; further: nearly all actives have a fitted effect of over 40% in size
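Steps: enzyme plus compound, 15 min RT; add biotin/phosphotyrosine-FITC oligonucleotide (15 nM final), react 5 min; add donor/acceptor beads (10 ug/ml final), 10 min; read AlphaScreen. Tdp1 at 1 nM final.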
DT40 TDP1 no CPT = qHTS for Inhibitors of human tyrosyl-DNA phosphodiesterase 1 (TDP1): qHTS in cells in absence of CPT; DT40 Tdp1-/- hTDP1 cells, no CPT, ATP luminescence, 48 h; Potency, µM (doses to about 46.2 µM), most hits filed as inhibitors; 15% of 420,000 active; AID 686978, 2013; further: nearly all actives have a fitted effect of over 55% in size
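Growth kinetics read by CellTiter-Glo luminescence after ≥48 hr at 37 °C. Cells: DT40 Tdp1-/- stably carrying human TDP1, 400 per well, compound exposure in the absence of CPT (DMSO vehicle).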
GCN5L2 inh = GCN5L2 (KAT2A) acetyltransferase inhibition | Q92830 | GCN5L2 HAT assay, ThioGlo1 CoA-SH fluorescence | Potency, µM (titrated, usually from 58.9 µM), actives largely listed as inhibitors | 0.21% of 390,000 active | AID 504327
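ThioGlo1-coupled HAT assay: 20nM GCN5L2, 70uM acetyl-CoA, 75uM H3(1-25) peptide, pH 7.5. Fluorescence read at 340/540nm at start and after 20 min at room temperature.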
PLK1 PBD inh = blocks phosphopeptide binding to human PLK1 polo-box domain; P53350; Potency, µM, most hits filed as inhibitors; 2.8% of 360,000 active; Plk1 PBD binding of FITC phosphopeptide, fluorescence polarization; further: series mostly up to about 57 µM; nearly all actives have a fitted effect of over 65% in size
Target sequence (P53350 whole entry, looked up, the tested form may be a part): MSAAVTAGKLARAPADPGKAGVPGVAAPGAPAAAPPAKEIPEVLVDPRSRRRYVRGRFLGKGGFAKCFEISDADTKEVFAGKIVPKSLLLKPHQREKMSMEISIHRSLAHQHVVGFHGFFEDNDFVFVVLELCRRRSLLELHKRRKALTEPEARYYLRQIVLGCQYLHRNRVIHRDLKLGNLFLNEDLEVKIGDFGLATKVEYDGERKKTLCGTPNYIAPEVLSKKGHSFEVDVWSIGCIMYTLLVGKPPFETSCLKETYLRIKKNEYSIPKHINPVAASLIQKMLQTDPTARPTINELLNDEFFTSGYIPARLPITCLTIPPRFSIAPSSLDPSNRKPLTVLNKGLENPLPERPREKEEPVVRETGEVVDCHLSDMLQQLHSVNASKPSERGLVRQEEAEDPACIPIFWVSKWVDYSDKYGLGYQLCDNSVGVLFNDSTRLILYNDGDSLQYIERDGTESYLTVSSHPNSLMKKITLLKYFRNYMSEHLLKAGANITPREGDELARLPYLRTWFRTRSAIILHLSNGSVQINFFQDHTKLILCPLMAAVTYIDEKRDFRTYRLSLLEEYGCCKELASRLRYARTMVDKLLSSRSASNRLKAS
VDR inh = inhibitors of human vitamin D receptor; AID 504847; P11473; 0.93% of 400,000 active; Potency, µM, actives largely listed as inhibitors; VDR-SRC2-3 peptide fluorescence polarization, 2 h
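Two reagent solutions held at 4 deg C in the dark were dispensed, compounds pinned at 23 nl, and the mixture incubated 2 h at room temperature. Read-out: fluorescence polarization of VDR–SRC2-3 peptide binding.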
TDP1 cell CPT = DT40-hTDP1 cell growth loss with CPT. chicken DT40 Tdp1-/-;hTDP1 cells + 20 nM CPT, ATP luminescence, 48 h. Potency, µM (series often up to 46.2 µM), usual class: inhibitors. 12% of 420,000 active. AID 686979; further: nearly all actives have a fitted effect of over 55% in size
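Cell growth measured by CellTiter-Glo luminescence after a minimum 48 h, 37 C compound exposure with 20 nM CPT in Tdp1-knockout DT40 cells stably expressing hTDP1, seeded 400/well; qHTS titration format.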
Of the large screens only hits and unclear results are named; the others gave an inactive call. The list is not random: actives were taken first. Their share in the collection is about 18%. The call rests on the fitted dose curve; in most records, active means well fitted curve in the direction sought with a large enough effect; inconclusive means small, poorly fitted or top-dose-only effect, or another doubt; inactive means no such curve, though single readings can be large; an effect the other way counts as inactive or inconclusive.

Cc1c(NC(=O)c2cc(-c3ccc(F)cc3)nc3ccccc23)c(=O)n(-c2ccccc2)n1C	DT40 TDP1 no CPT 12µM, TDP1 cell CPT inconclusive
CCOC(=O)C1(CCOC)CCN(C(=O)c2ccc(CSC)o2)CC1	none
CC(=O)c1c(C)[nH]c(C(=O)OC(C)C(=O)Nc2ccc(C)c(S(=O)(=O)N3CCOCC3)c2)c1C (stereo not given)	DT40 TDP1 no CPT 29.1µM, TDP1 cell CPT 23.1µM
COc1ccc(S(=O)(=O)N(C)C)cc1NC(=O)COc1ccc2c(c1)CCC2	DT40 TDP1 no CPT inconclusive (no result: TDP1 block, GCN5L2 inh, VDR inh)
COc1ccc(OC)c(Nc2nc(=O)c3cccnc3s2)c1	GCN5L2 inh inconclusive, PLK1 PBD inh 6.7µM, VDR inh 45µM, TDP1 cell CPT 21µM
O=C(NCc1ccc(F)cc1)N1CCc2ccccc2C1	DT40 TDP1 no CPT inconclusive
COc1ccc(OC)c(C(=O)NC(CC(N)=O)c2ccc(NCc3ccccn3)c([N+](=O)[O-])c2)c1 (stereo not given)	none (no result: TDP1 block)
CCCCn1nc(C(=O)NCC(c2cccs2)N2CCOCC2)c2ccccc2c1=O (stereo not given)	DT40 TDP1 no CPT 21µM, TDP1 cell CPT inconclusive
Cc1cccc(N2C(=O)CC(Sc3nc(-c4ccccc4)c4cc(Cl)ccc4n3)C2=O)c1 (stereo not given)	DT40 TDP1 no CPT inconclusive, TDP1 cell CPT inconclusive
COc1cccc(OCC(=O)NC2CC(=O)N(c3cccc(OC)c3)C2)c1 (stereo not given)	none (no result: PLK1 PBD inh)
CC(C)(C)N1CC(c2nc3ccccc3n2CCOc2ccccc2)CC1=O (stereo not given)	DT40 TDP1 no CPT inconclusive, TDP1 cell CPT inconclusive
CC(C)C[C@H](NC(=O)c1[nH]cnc1C(=O)N[C@H](C)c1ccccc1)C(=O)OCc1ccccc1	DT40 TDP1 no CPT 16µM, TDP1 cell CPT inconclusive
Fc1ccccc1-c1cc2ccccc2cn1	none
CCCn1ccc2c(OCC(=O)Nc3ccc(NC(C)=O)cc3)cccc2c1=O	DT40 TDP1 no CPT inconclusive, TDP1 cell CPT inconclusive
Cc1cccc(-c2cc(C(=O)Nc3c(C)n(C)n(-c4ccccc4)c3=O)c3ccccc3n2)c1	DT40 TDP1 no CPT 15µM, TDP1 cell CPT 26µM
CC(C)[C@H](NC(=O)CCCn1nnc2ccccc2c1=O)C(=O)O	none
CCC(CC)NC(=O)c1oc2ccccc2c1COc1ccccc1	DT40 TDP1 no CPT inconclusive, TDP1 cell CPT inconclusive
Cc1ccc(N2C(=O)[C@@H]3CSC(c4ccc(C(F)(F)F)cc4)N3C2=O)cc1 (stereo not given in full)	none (no result: PLK1 PBD inh)
CCn1cc2nc(SCC(=O)Nc3ccc(C)cc3)n(Cc3ccc(C)cc3)c(=O)c2n1	DT40 TDP1 no CPT 13µM, TDP1 cell CPT 21µM (no result: PLK1 PBD inh)
NC(=O)c1ccccc1N/C=C/C(=O)c1ccc(Cl)cc1	DT40 TDP1 no CPT inconclusive, TDP1 cell CPT inconclusive
Cc1nnsc1C(=O)NC1CCCc2c1cnn2-c1ccccc1F (stereo not given)	DT40 TDP1 no CPT 18µM, TDP1 cell CPT 10µM
CC(C)(C)C(=O)Nc1sc2c(c1C#N)CCN(Cc1ccccc1)C2	DT40 TDP1 no CPT 23µM, GCN5L2 inh inconclusive, TDP1 cell CPT inconclusive (no result: TDP1 block)
CCCCN(CCCC)c1nc(OC)nc(-n2nnc(C(C)=O)c2C)n1	DT40 TDP1 no CPT inconclusive, TDP1 cell CPT 23µM
CCC(=O)NC(c1ccc(C)cc1)c1cc(Cl)c2cccnc2c1O (stereo not given)	none (no result: DT40 TDP1 no CPT, PLK1 PBD inh, TDP1 cell CPT)
COC(=O)[C@@]12C[C@@H](CC(=O)NCc3cccc4ccccc34)C(=O)N(Cc3cccc4ccccc34)C1=CCC(C)(C)C2	DT40 TDP1 no CPT inconclusive, TDP1 cell CPT 18µM (no result: TDP1 block, GCN5L2 inh, VDR inh)
NS(=O)(=O)c1ccc(CCNC(=O)Cn2c(=O)c3cccn3c3ccc(F)cc32)cc1	none (no result: PLK1 PBD inh)
CCn1ccc2c(OCC(=O)Nc3ccc(C)c(Cl)c3)cccc2c1=O	DT40 TDP1 no CPT 16µM, TDP1 cell CPT 26µM (no result: PLK1 PBD inh)
Cc1ccc(C(Nc2ccccn2)c2ccc3cccnc3c2O)cc1 (stereo not given)	DT40 TDP1 no CPT 5.8µM, VDR inh inconclusive, TDP1 cell CPT 21µM (no result: TDP1 block, PLK1 PBD inh)

Assay outcomes deposited in PubChem BioAssay by National Center for Advancing Translational Sciences (NCATS).
